Hit rate of the full screen: of about 290,000 compounds, about 370 (0.13%) were called active. What follows is part of a selection rich in actives, with near analogues and random picks from the rest. Measured potencies and affinities stand elsewhere. Values without a mark were called inactive.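 The calls were made as follows: active = spots per cell inhibited over 60%, with over 100 cells counted and total cytoplasm intensity under 500,000; inconclusive = wells with under 100 cells, flagged as likely toxic; inactive = the rest.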
molecular target: G-protein coupled receptor 55 (Homo sapiens) (UniProt Q9Y2T6); assay: GPR55 antagonists blocking LPI-driven arrestin recruitment, primary screen, imaging, U2OS, beta-arrestin-GFP, LPI agonist (AID 2013); conditions: U2OS GPR55 beta-arrestin-GFP translocation imaging, LPI antagonism; at 10 µM; active compounds read high;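 also: U2OS cells stably carrying GPR55 and arrestin-GFP stimulated by 5 µM LPI near EC80; imaged beta-arrestin-GFP aggregate spots per cell after agonist stimulation; plate controls were LPI-stimulated DMSO wells for no effect and DMSO wells without LPI for full effect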
Sequence (Q9Y2T6 whole entry, looked up): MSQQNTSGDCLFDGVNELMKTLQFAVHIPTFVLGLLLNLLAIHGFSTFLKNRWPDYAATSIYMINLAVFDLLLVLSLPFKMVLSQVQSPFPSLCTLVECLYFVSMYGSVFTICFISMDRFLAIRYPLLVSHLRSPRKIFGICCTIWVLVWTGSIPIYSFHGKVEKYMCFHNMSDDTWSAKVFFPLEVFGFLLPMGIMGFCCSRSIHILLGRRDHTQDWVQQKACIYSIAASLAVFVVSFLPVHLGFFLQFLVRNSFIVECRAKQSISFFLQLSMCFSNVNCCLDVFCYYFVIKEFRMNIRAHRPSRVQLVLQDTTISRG

SMILES	inhibition
O=C(NC(=S)Nc1ccc(Cl)c(C(=O)O)c1)c1cccc(COc2ccccc2)c1	3.5%
CC1CC(N(C(=O)c2ccco2)c2ccccc2)c2ccccc2N1 (stereo not given)	10.3%
CCCCn1c(N)c(-c2nc3ccccc3o2)c2c([N+](=O)[O-])nn(CC)c(=O)c21	4.8%
COC(=O)C1=C(C)N(Cc2ccccc2)C(=O)N[C@H]1c1cccc(C(F)(F)F)c1	6.8%
CCc1ccccc1N(C)C(=O)CCc1nc(-c2ccc(C)cc2)no1	-8.4%
O=C(CSc1n[nH]c(-c2cc(Cl)ccc2Cl)n1)NCCN1C(=O)CSC1=O	2.2%
C=CCN1C=CC(=C/C=C(/C#N)C(=O)OCC)C=C1	4.5%
CC1(C)OC(=CC=Nc2ccc(Cl)cc2)OC1(C)C	-0.4%
N=c1c2c(-c3ccccc3)c(-c3ccccc3)n(Cc3ccco3)c2ncn1Cc1ccco1	29.6%
CCCCn1c(NC(C)=O)c(C#N)c2nc3ccccc3nc21	17%
O=C(NCc1ccc2c(c1)OCO2)Nc1ccc(Cl)cc1	-2.2%
Cc1nn(C(C)(C)C)c(OC(=O)c2ccc(Br)o2)c1Sc1ccccc1	-4.1%
Cc1ccc(-c2nn(-c3ccccc3)c3[nH]c(=O)c(CNCc4ccccc4)cc23)cc1	11.1%
O=S(=O)(c1ccccc1F)N1CCC(c2nc3ccccc3[nH]2)CC1	-18.2%
Cc1ccc(-c2csc3ncnc(SCc4ccc(C(=O)O)cc4)c23)cc1	10%
Cc1cccc(N(CC(=O)N2CCN(C)CC2)S(=O)(=O)c2ccccc2)c1	9.1%
O=c1c2ccccc2nc(-c2ccccc2)n1CCCN1CCOCC1	-6.4%
COc1cc(OC)cc(C(=O)N2CCN(C(=O)c3cccs3)CC2)c1	-11.9%
CC(C(=O)NCc1cccs1)N1C(=O)c2ccccc2C1=O (stereo not given)	17.5%
CCOC(=O)CC(NC(=O)CCS(=O)(=O)c1ccc2c(c1)n(C)c(=O)c(=O)n2C)c1ccc(C)cc1 (stereo not given)	10.2%

SMILES	inhibition
Cc1nc(N2CCN(C(=O)c3ccco3)CC2)c2c3c(sc2n1)CCC3	46.7%
COc1ccc(/C(C)=N\Nc2nc(-c3ccccc3)cc(=O)[nH]2)cc1	12.1%
Cc1ccc(C)c(NC(=O)c2ccccc2C(=O)c2ccccc2)c1	79.4% (active)
NS(=O)(=O)c1ccc(CCNC(=O)CSc2nc3ccsc3c(=O)n2CCCCCC(=O)O)cc1	14.8%
Cc1ccc(CNc2nc(C)cs2)cc1	4.7%
CCCC(=O)NC(c1ccccc1Cl)c1ccc2cccnc2c1O (stereo not given)	11.4%
CC(=O)N1CCN(S(=O)(=O)c2ccc(C)cc2)C1c1ccc(N(C)C)cc1 (stereo not given)	3.3%
CCOc1ccccc1NC(=O)NCc1ccco1	11.3%
O=C(O)c1cc(NS(=O)(=O)c2ccc(NCc3ccccc3)c([N+](=O)[O-])c2)cc(C(=O)O)c1	58.9%
O=C(N1CCN(c2ccc(F)cc2)CC1)C12CC3CC(CC(C3)C1)C2	1.6%
Cn1c(N)c(C(=O)COC(=O)CCC2CCCCC2)c(=O)n(C)c1=O	8.4%
Cc1cc(C)n2nc(-c3ccccc3)c(-c3ccccc3)c2n1	7.9%
COc1cccc(/C=N/NC(=O)c2cc(C34CC5CC(CC(C5)C3)C4)[nH]n2)c1	14.9%
CCOC(=O)C1=C(C(F)(F)F)Nc2ncnn2C1c1cccc(OC)c1OC (stereo not given)	13.1%
Cc1c(C(=O)NC2CCCCC2C)oc2ccccc12 (stereo not given)	0.8%
Cc1ccc(-c2nnc(Oc3ccc(NC(=O)c4ccccc4)cc3)c3ccccc23)cc1	9.6%
CC(C)c1ccc(C2CC(=O)c3cnc(NC(=O)c4ccco4)nc3C2)cc1 (stereo not given)	6.3%
COC(=O)C1=C(C)N(Cc2ccccc2)C(=S)N[C@H]1c1cccc(F)c1	18.7%
O=C(O)CN=C(NS(=O)(=O)c1ccccc1)c1ccccc1	3.6%
CCN(CC)CCNC(=S)N1CCn2c(nc3ccccc32)C1	3.9%

SMILES	inhibition
CC(C)NC(=O)C(=O)c1cn(C)c2ccccc12	-10.8%
COC(=O)CSc1nc(NCC(C)C)nc(N2CCOCC2)n1	-2.9%
Cc1nc(SCC(=O)c2cc3ccccc3oc2=O)c(C#N)c(-c2ccccc2)c1C(=O)Nc1ccccc1	3.8%
CC(=O)N1CCN(c2ccc(NC(=O)c3ccc(F)cc3)cc2)CC1	4.7%
Cc1ccc(-c2nc(-c3nccc4ccccc34)oc2-c2ccccc2)cc1	25%
CC(C)CCNc1c(-c2cccs2)nc2ccccn12	8.2%
COc1ccc(CN2C(=O)/C(=C/c3ccc(-c4ccc(Cl)c(C(=O)O)c4)o3)SC2=S)cc1	34.2%
Cc1cc(C)n(/C(=C\N(C)C)C(=O)c2ccc(Cl)cc2)n1	6.9%
COc1ccc(C2C(C#N)=C(N)Oc3c2c(-c2ccccc2)nn3-c2ccccc2)c(OC)c1OC (stereo not given)	79.5%
CCOc1cc(CNCCO)cc(Br)c1OCc1ccc(Cl)cc1Cl	11.8%
Cc1nnc(-c2cccc(Br)c2)c2cn(-c3ccccc3Cl)nc12	7.4%
CCOC(=O)/C(C#N)=C/c1cn(CCC(=O)O)nc1-c1cccc(Br)c1	1.6%
Fc1ccc2[nH]c3c(N4CCN(c5ccccc5)CC4)ncnc3c2c1	-5.9%
O=c1[nH]c(=S)[nH]c2sc3c(c12)CCCCCC3	-0.5%
CCCCn1c(CCC(=O)O)nc2c1c(=O)[nH]c(=O)n2CCC	-0.5%
COc1ccccc1N1CCN(C2=Nc3cccc4cccc2c34)CC1	95.5% (active)
Cc1ccc(CNC(=O)c2ccc(CS(=O)(=O)c3ccccc3C)o2)cc1	7.3%
Cc1ccc(-c2n[nH]c(=S)c3ccccc23)cc1	10.4%
COCCCNC(=O)c1ccc([N+](=O)[O-])c(Cl)c1	2.9%
Cc1ccc(OCC(=O)N2c3ccccc3NC(=O)C2(C)C)c([N+](=O)[O-])n1	6.9%

— PubChem BioAssay AID2013 (Sanford-Burnham Center for Chemical Genomics, 2009)
